Screening results as filed in PubChem BioAssay.
Compounds with a hit are over-represented: about 2.2% of the library has one in this group of screens.
FBPA Giardia inh: Giardia lamblia aldolase inhibition; Potency, µM (highest dose often 59.6 µM), for the others: at the highest dose activity, negative = inhibition, actives largely listed as inhibitors; hit rate 0.71% among 290,000; A8B2U2; purified Giardia FBPA; active = well fitted inhibition curve with a large enough effect; inconclusive = small, poorly fitted or top-dose-only effect, or effect the other way; also: nearly all actives have a fitted effect of over 55% in size
Target sequence (A8B2U2 whole entry, looked up): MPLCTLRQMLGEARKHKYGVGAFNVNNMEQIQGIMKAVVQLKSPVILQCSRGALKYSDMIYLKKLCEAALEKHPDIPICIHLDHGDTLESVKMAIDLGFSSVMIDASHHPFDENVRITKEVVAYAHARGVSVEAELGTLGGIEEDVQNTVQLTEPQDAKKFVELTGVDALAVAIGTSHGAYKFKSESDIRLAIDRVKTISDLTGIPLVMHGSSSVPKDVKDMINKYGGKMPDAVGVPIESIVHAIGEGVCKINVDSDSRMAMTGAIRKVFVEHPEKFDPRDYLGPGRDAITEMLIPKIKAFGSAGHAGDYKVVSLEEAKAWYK
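Giardia FBPA (40 nM reagent) was preincubated 10 min at RT with compound (up to 57.5 uM final), then substrate plus GAPDH/TPI/NAD/arsenate coupling system with diaphorase/resazurin was added; resorufin fluorescence (525/598 nm) was read after 20 min.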
VACV Venus inh: vaccinia inhibition (Venus reporter). Vaccinia virus Venus reporter expression, fluorescence. Potency, µM (doses to about 36.5 µM), inactives show top-dose activity change, negative = inhibition, usual class: inhibitors. hit rate 0.46% among 330,000. AID 720580; calls by dose curve; tested in A549 cells; also: nearly all actives have a fitted effect of over 30% in size
Vaccinia mCherry: vaccinia inhibition (mCherry reporter); Vaccinia virus mCherry reporter infection, fluorescence; Potency, µM (doses to about 36.5 µM), inactives show at the top dose activity change, negative = inhibition, actives largely listed as inhibitors; hit rate 0.63% among 310,000; calls by dose curve; tested in A549 cells; also: nearly all actives have a fitted effect of over 35% in size
FMDV antiviral: blocks foot and mouth disease virus; FMDV antiviral cell-based qHTS; Potency, µM (titrated, usually from 57.9 µM), without a hit: at the highest dose activity change, negative = inhibition, hits mostly inhibitors; hit rate 1.2% among 410,000; calls by dose curve; tested in HEK293T cells; also: read-out not given here; nearly all actives have a fitted effect of over 45% in size
* = called active by the depositor; i = inactive; ? = inconclusive; . = no result shown; [ ] = remark or other dose. % is scaled to controls: 0 for no effect and ±100 for the full control effect; potency is read from the fitted curve at half-maximal effect.

SMILES	FBPA Giardia inh	VACV Venus inh	Vaccinia mCherry	FMDV antiviral
CC(C)(C)c1nn2cnnc2n(/N=C/c2cccc3ccccc23)c1=O	-3%	?	-8%	28µM*
CCS(=O)(=O)c1ccc2oc(SCC(=O)NCCc3ccccc3)nc2c1	1%	?	13µM*	-10%
COc1ccc(CCNc2oc(COc3ccc(Br)cc3)nc2C#N)cc1OC	-9%	-3%	-7%	32µM*
O=C1NC(=O)N(c2ccccc2)C(=O)/C1=C\c1ccc([N+](=O)[O-])s1	?	169%	4%	-25%
CCCCC(CC)COP(=O)(OCC(CC)CCCC)OCC(CC)CCCC (stereo not drawn)	.	?	2.5µM*	-14%
O=S(=O)(NC1CCCCCCC1)OCC(Cl)(Cl)Cl	4%	?	-16%	15%
O=C(NCCCN1CCN(c2ccc(F)cc2)CC1)c1ccc2nc(Cc3ccccc3)oc2c1	.	-27%	-25%	11µM*
CCc1cc2c(=O)[nH]c(-c3ccccn3)nc2s1	14%	?	2.8µM*	?
O=C(C[n+]1ccc2ccccc2c1)c1ccc(F)cc1	.	-28%	-10%	.
CCn1c(C(=O)N2CCC(C(=O)NCc3ccc4c(c3)OCO4)CC2)cc2sccc21	0%	-12%	11%	32µM*
O=C(Nc1nc2ccc(F)cc2s1)c1ccccn1	?	?	?	11µM*
CC(=O)c1ccc2c(c1)OCO2	2%	12%	2%	-21%
COc1ccc(CNC(=O)C2CCCN(S(=O)(=O)N(C)c3ccc(F)cc3)C2)cc1OC (stereo not drawn)	.	?	-27%	13µM*
CC(C)c1nnc(NC(=O)c2nc(S(=O)(=O)Cc3ccccc3F)ncc2Cl)s1	.	.	.	28µM*
Cc1c(C(=O)N2CCCCC2)sc2ncnc(NCCN(C)C)c12	.	0%	-6%	10%
CCCC(=O)NC(c1ccccc1)c1ccc2cccnc2c1O (stereo not drawn)	?	?	?	-16%
COc1cccc(CNC(=O)c2c(OC)cc(=O)n3c2CCN(C(=O)C2=C(C)OCCO2)CC3)c1	.	-8%	-12%	31%
CCC(NC(=O)Nc1nnc(C(F)(F)F)s1)(C(F)(F)F)C(F)(F)F	-11%	2µM*	3.5µM*	?
[O-]/C(=C(\C(=S)Nc1cccc2ccccc12)[n+]1ccccc1)c1ccc2c(c1)OCCO2	10µM*	.	.	-4%
CC[C@H](NC(C)C)[C@H](O)c1ccc(O)c(O)c1	3.5µM*	.	.	.
C=CCn1c(=O)[nH]c2cc(C(=O)N3CCN(c4cccc(Cl)c4)CC3)ccc2c1=O	0%	-29%	?	28µM*
COCCNC(=O)COc1ccc(OCCNC[C@H](O)COc2ccccc2)cc1	.	-14%	i	-17%
O=C(COc1ccccc1[N+](=O)[O-])Nc1ccc(N2CCN(C(=O)c3cccs3)CC2)cc1	2%	-23%	-6%	13µM*
Cc1cc(C)cc(N=Cc2ccc([N+](=O)[O-])s2)c1	-21%	-7%	-21%	0%
COc1cc(=O)n2c(c1C(=O)N(C)Cc1nonc1C)CCN(Cc1c(F)cccc1F)CC2	.	-2%	-10%	-3%
SMILES	FBPA Giardia inh	VACV Venus inh	Vaccinia mCherry	FMDV antiviral
CC(C)C[C@@H](CO)N(Cc1ccccc1)S(=O)(=O)N(Cc1ccccc1)[C@@H](CO)CC(C)C	.	22µM*	?	?
Cc1ccc2oc(C(Cl)(Cl)Cl)cc(=O)c2c1	8%	?	11µM*	.
Cc1ccccc1NC(=S)Nn1cnnc1	.	.	.	-9%
CCCCNc1c(-c2ccc(OC)c(SC3CCCCC3)c2)nc2cc(C)ccn12	.	?	-49%	25µM*
COC(=O)c1ccccc1-c1cc(C)cc2c1OC(CNC(=O)c1ccn(C)n1)C2 (stereo not drawn)	.	-12%	-15%	10%
NCCCC[C@H](NC(=O)CNC(=O)[C@@H]1CCCN1C(=O)[C@H](Cc1ccc(O)cc1)NC(=O)CN)C(=O)N[C@@H](Cc1ccccc1)C(=O)O	5%	.	.	.
CC1=CN2C(=N)/C(=C/c3ccc([N+](=O)[O-])o3)C(=O)N=C2S1	?	109%	53%	25µM*
CCCN1C(=O)/C(=C/c2ccc3c(c2)OCO3)NC1=S	-15%	.	.	-12%
CC1=CC(=O)c2c(O)cccc2C1=O	?	-10%	i	8.9µM*
O=C(CCl)N(c1ccccc1)C1CCS(=O)(=O)C1 (stereo not drawn)	-1%	11µM*	10µM*	?
CCCCNc1ccc(/C=C2\C=Cc3ccccc32)cc1	.	6%	18%	.
C=C1NN(CC2CC2)C(=O)N1c1ccc(OCc2ccccc2)cc1	.	-14%	-26%	.
COC(=O)CC(NC1CCN(c2nc(C)c3cc4c(cc3n2)CCC4)CC1)C(=O)OC (stereo not drawn)	.	4%	-10%	-2%
COCCN(C)C(=O)c1cnn(-c2ncc3c(n2)-c2ccccc2CCC3)c1C1CC1	.	3%	-8%	43%
COc1cc(NC(=O)CSc2nc3ccccc3nc2Cc2ccc(Cl)cc2)cc(OC)c1	.	-15%	-21%	2.5µM*
CCn1c(CNc2ccc(C(=O)O)cc2)nc2ccccc21	?	-3%	-10%	.
CC(=O)Nc1ccc2ccccc2c1	6%	-3%	-12%	.
O=C(Nc1cccc(OCC(=O)N2CCOCC2)c1)c1cccc([N+](=O)[O-])c1	-2%	.	.	1%
CCCC(=O)NC(c1ccc(OC)cc1)c1ccc2cccnc2c1O (stereo not drawn)	9%	?	8.9µM*	-12%
O=C(NCc1cccs1)c1nc2c(nnn2Cc2ccccc2Cl)c(=O)[nH]1	4%	7.1µM*	?	?
CC(=O)c1ccc(S(=O)(=O)N2CCN(CCOc3ccc(Br)cc3)CC2)cc1	.	.	.	18µM*
COC(=O)c1c(-c2cccc(OC)c2)csc1N	-21%	3%	0%	-7%
Clc1ccc2[nH]c3c(N4CCC5(CC4)OCCO5)ncnc3c2c1	3%	8.9µM*	8.9µM*	?
COC(=O)[C@@H]1CCCN1Cc1ccc2c(c1)CN(Cc1ccccc1C)CCO2	.	-3%	-14%	-10%
Cc1cc(C)cc(NC(=O)CSc2nnc(-c3cc4occc4n3C)n2-c2ccccc2C)c1	.	-17%	-19%	-7%
COc1ccc(CCNC(=O)c2ccc(Cl)c(S(=O)(=O)N3CCCCCC3)c2)cc1	.	.	.	14µM*
